Activity calls are given as the source filed them. Rule for the calls: active = hit-call score of the fitted dose curve at least 0.9, where 1 is the maximum; inactive = score below 0.9.
Assays:
[1] = ATG_GLI_CIS: Attagene CIS-FACTORIAL HepG2 Assay for human Zinc Finger Protein GLI1 (AID 2282945); conditions: HepG2, Attagene cis-factorial reporter mRNA, GLI element; actives raise or lower the signal
Summary of the method: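 Bidirectional curve fits relative to DMSO, using reporter mRNA levels from RT-PCR plus capillary electrophoresis. Cells were HepG2 transiently carrying cis-regulated reporter constructs, harvested 24 h after dosing.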

[2] = biological target: Bile acid receptor (Homo sapiens) (UniProt Q96RI1); experiment: ATG_IR1_CIS: Attagene CIS-FACTORIAL HepG2 Assay for human Nuclear Receptor Subfamily 1 Group H Member 4 (NR1H4), IR1 submotif (AID 2282946); conditions: IR1 reporter transcription, actives raise or lower the signal
Sequence of Bile acid receptor (Homo sapiens) (Q96RI1 whole entry, looked up): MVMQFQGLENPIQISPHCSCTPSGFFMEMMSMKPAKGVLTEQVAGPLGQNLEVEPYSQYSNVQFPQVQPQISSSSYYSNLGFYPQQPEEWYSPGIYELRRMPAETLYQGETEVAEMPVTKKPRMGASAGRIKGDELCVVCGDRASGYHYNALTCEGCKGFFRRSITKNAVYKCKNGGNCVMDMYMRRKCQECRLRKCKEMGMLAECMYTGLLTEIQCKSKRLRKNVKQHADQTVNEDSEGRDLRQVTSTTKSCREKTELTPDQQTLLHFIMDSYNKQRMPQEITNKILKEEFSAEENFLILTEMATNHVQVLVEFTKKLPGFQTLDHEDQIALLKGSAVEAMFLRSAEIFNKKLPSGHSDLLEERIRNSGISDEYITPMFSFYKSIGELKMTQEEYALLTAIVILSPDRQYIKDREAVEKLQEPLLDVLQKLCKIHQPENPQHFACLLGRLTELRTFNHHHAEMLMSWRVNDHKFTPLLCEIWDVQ
Summary of the method: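 HepG2 cells transiently transfected with multiplexed cis-element reporter units read endogenous transcription factor activity. After 24 h compound exposure, reporter mRNA was quantified by RT-PCR, fluorescent labelling, HpaI digestion and capillary electrophoresis; bidirectional fitting versus DMSO baseline.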

[3] = ATG_GRE_CIS: Attagene CIS-FACTORIAL HepG2 Assay for human Glucocorticoid Response Elements (GRE) (AID 2282947); conditions: HepG2 GRE cis-reporter, Attagene multiplex mRNA; actives raise or lower the signal
Summary of the method: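 Multiplexed cis-reporter mRNA induction, HepG2, 24 h post-dose. RT-PCR, FAM-labelled, HpaI-digested amplicons by CE. Bidirectional fit vs DMSO.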

[4] = ATG_ISRE_CIS: Attagene CIS-FACTORIAL HepG2 Assay for human Interferon Regulatory Factor 1 (IRF1) binding to an Interferon-Stimulated Response Element (ISRE) (AID 2282948); conditions: HepG2 ISRE cis-reporter (Attagene), mRNA transcription readout; actives raise or lower the signal
Summary of the method: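 Uses HepG2 liver cells transfected with cis-regulated reporters and measures mRNA 24 h post-dosing through RT-PCR, primer-extension labelling and capillary electrophoresis, with DMSO as negative control.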

[5] = ATG_M_32_CIS: Attagene CIS-FACTORIAL HepG2 Assay for M32 Transcription Factor (Internal Marker) (AID 2282949); conditions: HepG2 Attagene cis-factorial M32 reporter, mRNA; actives raise or lower the signal;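 note: background control marker of the multiplexed CIS panel rather than a real target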
Summary of the method: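 Transient MRTU transfection of HepG2; 24 h compound treatment; TriZol RNA, oligo(dT) RT, reporter PCR, 6-FAM primer extension, HpaI cut, CE. Gain/loss of signal vs DMSO.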

[6] = ATG_M_06_CIS: Attagene CIS-FACTORIAL HepG2 Assay for M06 Transcription Factor (Internal Marker) (AID 2282950); conditions: HepG2 Attagene CIS-FACTORIAL M06 internal marker reporter; actives raise or lower the signal
Summary of the method: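 Internal background marker within multiplexed cis-reporter HepG2 system. Cells transiently transfected, dosed 24 h; reporter mRNA measured by RT-PCR, HpaI digestion and capillary electrophoresis. Bidirectional fit relative to DMSO.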

[7] = biological target: Hepatocyte nuclear factor 6 (Homo sapiens) (UniProt Q9UBC0); experiment: ATG_HNF6_CIS: Attagene CIS-FACTORIAL HepG2 Assay for human Hepatocyte Nuclear Factor 6 (HNF6) (AID 2282952); conditions: HepG2 Attagene cis-factorial HNF6 reporter transcription; actives raise or lower the signal
Sequence of Hepatocyte nuclear factor 6 (Homo sapiens) (Q9UBC0 whole entry, looked up, the tested form may be a part): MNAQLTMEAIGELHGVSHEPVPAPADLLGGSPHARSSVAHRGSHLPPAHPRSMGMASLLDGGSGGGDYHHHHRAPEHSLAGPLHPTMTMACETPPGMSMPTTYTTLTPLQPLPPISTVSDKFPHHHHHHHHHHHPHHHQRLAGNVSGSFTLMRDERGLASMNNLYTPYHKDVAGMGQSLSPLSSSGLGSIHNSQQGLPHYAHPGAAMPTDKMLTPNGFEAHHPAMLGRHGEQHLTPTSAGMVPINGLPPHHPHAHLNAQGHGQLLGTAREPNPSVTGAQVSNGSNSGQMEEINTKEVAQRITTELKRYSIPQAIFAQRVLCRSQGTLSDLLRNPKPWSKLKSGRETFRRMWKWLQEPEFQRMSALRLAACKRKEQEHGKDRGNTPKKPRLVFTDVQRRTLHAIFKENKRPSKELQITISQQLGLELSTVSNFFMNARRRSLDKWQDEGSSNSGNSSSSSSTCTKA
Summary of the method: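 Twenty-four-hour chemical treatment of reporter-transfected HepG2 cells precedes RNA isolation, DNase-treated reverse transcription and PCR of reporter sequences. Labelled fragments are sized by capillary electrophoresis and fitted bidirectionally versus DMSO.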

[8] = biological target: Heat shock factor protein 1 (Homo sapiens) (UniProt Q00613); experiment: ATG_HSE_CIS: Attagene CIS-FACTORIAL HepG2 Assay for human Heat Shock Transcription Factor 1 (HSE) (AID 2282953); conditions: HepG2 HSE cis-reporter, Attagene RNA transcription; actives raise or lower the signal
Sequence of Heat shock factor protein 1 (Homo sapiens) (Q00613 whole entry, looked up): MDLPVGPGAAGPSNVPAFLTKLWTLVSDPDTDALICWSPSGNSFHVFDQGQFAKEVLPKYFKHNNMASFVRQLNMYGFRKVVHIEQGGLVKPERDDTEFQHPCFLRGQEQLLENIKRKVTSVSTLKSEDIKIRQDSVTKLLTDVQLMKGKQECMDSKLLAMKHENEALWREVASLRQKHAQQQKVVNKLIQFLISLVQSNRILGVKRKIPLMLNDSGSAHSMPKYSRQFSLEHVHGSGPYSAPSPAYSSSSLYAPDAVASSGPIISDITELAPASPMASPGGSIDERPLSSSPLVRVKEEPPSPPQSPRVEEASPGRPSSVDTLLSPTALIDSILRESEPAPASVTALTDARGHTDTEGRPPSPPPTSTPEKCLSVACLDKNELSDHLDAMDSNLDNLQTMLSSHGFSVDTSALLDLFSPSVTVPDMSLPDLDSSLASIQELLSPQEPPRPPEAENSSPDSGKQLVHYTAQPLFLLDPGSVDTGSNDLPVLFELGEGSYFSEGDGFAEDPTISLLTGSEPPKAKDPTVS
Summary of the method: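 HepG2 cells transfected with cis-promoter reporter units sensing endogenous transcription factor activity; reporter mRNA quantified 24 h post-dose by RT-PCR and capillary electrophoresis of 6-FAM-labelled products. Bidirectional fitting against DMSO.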

[9] = ATG_MRE_CIS: Attagene CIS-FACTORIAL HepG2 Assay for human Metal Responsive Element (MRE) (AID 2282954); conditions: HepG2 MRE cis-reporter transcription, Attagene multiplex; actives raise or lower the signal
Summary of the method: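 Multiplexed cis-reporter assay in human HepG2 liver cells, 24 h incubation with test chemical. Reporter transcripts measured by RT-PCR and capillary electrophoresis; values from bidirectional curve fitting versus DMSO.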

[10] = ATG_PBREM_CIS: Attagene CIS-FACTORIAL HepG2 Assay for human Phenobarbital-responsive Enhancer Module (PBREM) (AID 2282955); conditions: HepG2 PBREM cis-reporter, Attagene multiplexed transcription; actives raise or lower the signal
Summary of the method: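 Endogenous transcription factor activity was read from reporter transcripts in transiently transfected human HepG2 liver cells after 24 h dosing. RT-PCR products were fluorescently labelled, HpaI-cut and sized by capillary electrophoresis; activity fitted bidirectionally against DMSO baseline.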

[11] = biological target: Paired box protein Pax-6 (Homo sapiens) (UniProt P26367); experiment: ATG_Pax6_CIS: Attagene CIS-FACTORIAL HepG2 Assay for human Paired Box 6 (PAX6) (AID 2282956); conditions: HepG2 CIS-FACTORIAL PAX6 reporter transcription, RNA readout; actives raise or lower the signal
Sequence of Paired box protein Pax-6 (Homo sapiens) (P26367 whole entry, looked up): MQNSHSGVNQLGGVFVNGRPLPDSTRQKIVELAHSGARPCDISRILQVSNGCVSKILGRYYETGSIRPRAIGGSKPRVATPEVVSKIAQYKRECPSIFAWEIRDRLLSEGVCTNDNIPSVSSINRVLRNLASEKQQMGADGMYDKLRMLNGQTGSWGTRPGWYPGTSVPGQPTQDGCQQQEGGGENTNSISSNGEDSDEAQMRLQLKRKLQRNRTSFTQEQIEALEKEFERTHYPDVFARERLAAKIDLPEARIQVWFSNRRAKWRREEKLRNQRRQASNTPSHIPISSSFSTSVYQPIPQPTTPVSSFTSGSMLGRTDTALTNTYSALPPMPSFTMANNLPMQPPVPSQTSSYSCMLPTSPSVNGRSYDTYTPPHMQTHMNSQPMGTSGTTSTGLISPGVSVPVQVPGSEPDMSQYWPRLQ
Summary of the method: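 DMSO-referenced bidirectional fits of reporter mRNA fluorescence; HepG2 with transient cis-promoter MRTUs, 24 h post-dose, RT-PCR plus capillary electrophoresis detection.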

[12] = ATG_PXRE_CIS: Attagene CIS-FACTORIAL HepG2 Assay for human Pregnane X Receptor Element (PXRE) (AID 2282957); conditions: HepG2 Attagene CIS-FACTORIAL PXRE reporter, mRNA; actives raise or lower the signal
Summary of the method: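 Bidirectional activity, baselined to DMSO, derived from reporter mRNA fluorescence (RT-PCR plus capillary electrophoresis) in HepG2 cells bearing cis-promoter reporter units, 24 h exposure.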

[13] = ATG_PPRE_CIS: Attagene CIS-FACTORIAL HepG2 Assay for human Peroxisome Proliferator-activated Response Element (PPRE) (AID 2282958); conditions: HepG2 PPRE cis-element reporter, Attagene transcription factor profiling; actives raise or lower the signal
Summary of the method: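 Endogenous PPRE-driven transcription is measured in HepG2 cells carrying transfected multi-reporter constructs. Reporter transcripts are quantified by RT-PCR, HpaI digestion and capillary electrophoresis 24 h after dosing. DMSO baseline, bidirectional fit.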

[14] = ATG_RORE_CIS: Attagene CIS-FACTORIAL HepG2 Assay for human RAR-related Orphan Receptor Element (RORE) (AID 2282959); conditions: HepG2 Attagene cis-factorial RORE reporter, mRNA; actives raise or lower the signal
Summary of the method: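 RORE reporter transcripts reflecting endogenous factor activity were read after 24 h compound exposure of transfected HepG2 cells, using reverse transcription, PCR, fluorescent labelling and capillary electrophoresis sizing. Gain or loss fitted against DMSO.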

[15] = ATG_Sox_CIS: Attagene CIS-FACTORIAL HepG2 Assay for human SRY-box transcription factor (SOX) (AID 2282960); conditions: HepG2 Attagene cis-factorial SOX reporter, mRNA; actives raise or lower the signal
Summary of the method: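 Reporter transcripts, measured by RT-PCR and capillary electrophoresis of labelled fragments, report endogenous SOX transcription factor activity. Transiently transfected human HepG2 cells receive chemical for 24 h; changes in either direction are fitted relative to DMSO.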

[16] = biological target: Transcription factor Sp1 (Homo sapiens) (UniProt P08047); experiment: ATG_Sp1_CIS: Attagene CIS-FACTORIAL HepG2 Assay for human Specificity Protein 1 (Sp1) (AID 2282961); conditions: HepG2 Sp1 cis-reporter transcription, actives raise or lower the signal
Sequence of Transcription factor Sp1 (Homo sapiens) (P08047 whole entry, looked up): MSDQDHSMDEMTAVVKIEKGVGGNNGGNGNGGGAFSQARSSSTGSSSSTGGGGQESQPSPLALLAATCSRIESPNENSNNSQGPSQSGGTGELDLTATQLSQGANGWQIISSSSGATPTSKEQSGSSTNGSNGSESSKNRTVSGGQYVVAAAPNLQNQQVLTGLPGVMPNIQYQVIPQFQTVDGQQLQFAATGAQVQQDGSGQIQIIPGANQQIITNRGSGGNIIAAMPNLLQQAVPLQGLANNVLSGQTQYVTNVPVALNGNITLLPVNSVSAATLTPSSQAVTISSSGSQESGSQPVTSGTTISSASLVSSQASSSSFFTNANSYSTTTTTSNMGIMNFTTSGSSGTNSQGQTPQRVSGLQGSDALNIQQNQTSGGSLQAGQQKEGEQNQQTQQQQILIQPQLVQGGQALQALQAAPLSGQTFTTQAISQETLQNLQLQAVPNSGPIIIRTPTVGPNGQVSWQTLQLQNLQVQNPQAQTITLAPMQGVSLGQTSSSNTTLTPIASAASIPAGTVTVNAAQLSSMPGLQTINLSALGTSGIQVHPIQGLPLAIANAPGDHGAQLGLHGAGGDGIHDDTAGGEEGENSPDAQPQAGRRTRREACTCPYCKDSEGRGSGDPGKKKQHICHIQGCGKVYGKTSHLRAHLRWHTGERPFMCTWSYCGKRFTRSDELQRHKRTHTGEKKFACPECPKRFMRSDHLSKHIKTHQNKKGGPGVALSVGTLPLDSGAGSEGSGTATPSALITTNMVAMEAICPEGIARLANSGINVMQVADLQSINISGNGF
Summary of the method: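 Read-out is reporter transcript level, measured by RT-PCR and fluorescent capillary electrophoresis after 24 h chemical treatment. System: transiently transfected HepG2 cells reporting endogenous transcription factor activity; gain or loss fitted against DMSO baseline.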

[17] = ATG_SREBP_CIS: Attagene CIS-FACTORIAL HepG2 Assay for human Sterol Regulatory Element Binding (SREBP) (AID 2282962); conditions: HepG2 Attagene cis-factorial SREBP reporter, mRNA; actives raise or lower the signal
Summary of the method: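 In this cis-format assay, HepG2 liver cells express reporters controlled by promoter elements responsive to native transcription factors. Exposure lasts 24 h; reporter mRNA fluorescence from capillary electrophoresis gives the signal, fitted bidirectionally against DMSO.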

[18] = biological target: Signal transducer and activator of transcription 3 (Homo sapiens) (UniProt P40763); experiment: ATG_STAT3_CIS: Attagene CIS-FACTORIAL HepG2 Assay for human Signal Transducer and Activator of Transcription 3 (STAT3) (AID 2282963); conditions: HepG2, Attagene cis-factorial STAT3 reporter transcription; actives raise or lower the signal
Sequence of Signal transducer and activator of transcription 3 (Homo sapiens) (P40763 whole entry, looked up): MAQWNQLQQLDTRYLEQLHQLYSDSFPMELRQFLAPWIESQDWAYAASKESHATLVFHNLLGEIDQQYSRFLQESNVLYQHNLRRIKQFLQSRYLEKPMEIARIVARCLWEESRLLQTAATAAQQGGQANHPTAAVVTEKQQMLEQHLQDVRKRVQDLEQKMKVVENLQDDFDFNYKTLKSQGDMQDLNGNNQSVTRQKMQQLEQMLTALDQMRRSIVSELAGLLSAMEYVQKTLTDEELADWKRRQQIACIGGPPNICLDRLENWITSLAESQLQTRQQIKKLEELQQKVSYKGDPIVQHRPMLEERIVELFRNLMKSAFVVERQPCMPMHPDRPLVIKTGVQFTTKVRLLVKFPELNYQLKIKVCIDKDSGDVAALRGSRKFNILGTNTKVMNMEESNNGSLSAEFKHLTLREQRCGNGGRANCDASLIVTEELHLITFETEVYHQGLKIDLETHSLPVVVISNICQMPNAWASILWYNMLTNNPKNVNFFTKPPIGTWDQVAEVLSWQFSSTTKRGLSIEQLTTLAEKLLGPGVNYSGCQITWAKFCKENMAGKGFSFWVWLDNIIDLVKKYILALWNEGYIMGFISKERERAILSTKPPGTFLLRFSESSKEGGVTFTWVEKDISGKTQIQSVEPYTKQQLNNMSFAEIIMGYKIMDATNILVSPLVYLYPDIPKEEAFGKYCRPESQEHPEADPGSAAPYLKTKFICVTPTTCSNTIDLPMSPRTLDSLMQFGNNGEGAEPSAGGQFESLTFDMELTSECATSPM
Summary of the method: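 Cis-factorial format: endogenous transcription factors in HepG2 drive transfected reporter units. After 24 h treatment, reporter RNA was reverse-transcribed, amplified, FAM-labelled and HpaI-digested before CE analysis; activity scored in both directions against DMSO.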

[19] = ATG_TA_CIS: Attagene CIS-FACTORIAL HepG2 Assay for human TA Basal Promoter (AID 2282964); conditions: HepG2 Attagene CIS-factorial TA basal promoter reporter; actives raise or lower the signal
Summary of the method: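 HepG2 cells transiently transfected with multiple reporter units under cis promoter elements, reporting endogenous transcription factor activity; this endpoint tracks the TA basal promoter as background control. Reporter mRNA after 24 h dosing measured by RT-PCR/capillary electrophoresis; bidirectional fits versus DMSO.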

[20] = biological target: Hypoxia-inducible factor 1-alpha (Homo sapiens) (UniProt Q16665); experiment: ATG_HIF1a_CIS: Attagene CIS-FACTORIAL HepG2 Assay for human Hypoxia Inducible Factor 1 (HIF1A) (AID 2282951); conditions: HepG2 Attagene cis-factorial HIF1a reporter transcription; actives raise or lower the signal
Sequence of Hypoxia-inducible factor 1-alpha (Homo sapiens) (Q16665 whole entry, looked up): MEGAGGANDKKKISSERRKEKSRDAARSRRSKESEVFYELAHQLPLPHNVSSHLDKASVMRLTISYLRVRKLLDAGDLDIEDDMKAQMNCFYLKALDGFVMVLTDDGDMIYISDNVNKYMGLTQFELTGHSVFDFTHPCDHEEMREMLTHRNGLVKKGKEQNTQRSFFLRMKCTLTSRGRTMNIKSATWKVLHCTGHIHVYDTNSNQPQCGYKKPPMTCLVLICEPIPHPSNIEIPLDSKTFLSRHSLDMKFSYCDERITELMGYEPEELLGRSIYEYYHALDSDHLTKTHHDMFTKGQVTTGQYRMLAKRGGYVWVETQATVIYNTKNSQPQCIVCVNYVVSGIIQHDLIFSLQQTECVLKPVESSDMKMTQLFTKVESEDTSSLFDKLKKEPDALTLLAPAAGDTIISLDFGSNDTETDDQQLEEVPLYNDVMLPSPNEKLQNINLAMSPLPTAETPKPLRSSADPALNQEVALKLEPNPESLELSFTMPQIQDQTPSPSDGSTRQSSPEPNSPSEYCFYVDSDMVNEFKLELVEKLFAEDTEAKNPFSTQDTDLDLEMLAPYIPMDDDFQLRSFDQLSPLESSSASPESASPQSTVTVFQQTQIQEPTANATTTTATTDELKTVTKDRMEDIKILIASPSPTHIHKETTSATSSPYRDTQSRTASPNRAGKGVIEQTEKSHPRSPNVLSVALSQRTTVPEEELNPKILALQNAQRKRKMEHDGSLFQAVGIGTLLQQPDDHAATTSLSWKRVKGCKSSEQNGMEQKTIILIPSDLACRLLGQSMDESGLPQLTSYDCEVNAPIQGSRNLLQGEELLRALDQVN
Summary of the method: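 Activity is fitted in both directions relative to DMSO. Reporter transcripts are read by RT-PCR, fluorescent primer extension and capillary electrophoresis after 24 h chemical treatment. The cells are HepG2 carrying transiently transfected cis-element-driven reporter units responding to endogenous factors.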

Measured: AC50

OCCCC(F)(F)C(F)(F)C(F)(F)C(F)(F)C(F)(F)C(F)(F)C(F)(F)C(F)(F)F
active: [4] 50 µM | [11] 29.9 µM | [13] 20.9 µM
inactive: [1] | [2] | [3] | [5] | [6] | [7] | [8] | [9] | [10] | [12] | [14] | [15] | [16] | [17] | [18] | [19]

NC(=O)C(F)(F)C(F)(F)C(F)(F)C(F)F
inactive: [1] | [2] | [3] | [4] | [5] | [6] | [7] | [8] | [9] | [10] | [11] | [12] | [13] | [14] | [15] | [16] | [17] | [18] | [19]

N#CCCOCCC#N
inactive: [1] | [2] | [3] | [4] | [5] | [6] | [20] | [7] | [8] | [9] | [10] | [12] | [13] | [14] | [15] | [16] | [17] | [18] | [19]

O=C1OC(=O)c2ccc3c4c(ccc1c24)C(=O)OC3=O
inactive: [1] | [2] | [3] | [4] | [5] | [6] | [20] | [7] | [8] | [10] | [12] | [13] | [14] | [15] | [16] | [17] | [18] | [19]

CC(C)C(=O)OCc1ccccc1
inactive: [1] | [2] | [3] | [4] | [5] | [6] | [7] | [8] | [10] | [11] | [12] | [13] | [14] | [15] | [16] | [17] | [18]

Cc1ccc2c(c1)OCC(=O)CO2
inactive: [1] | [2] | [3] | [5] | [6] | [7] | [8] | [9] | [10] | [13] | [14] | [15] | [16] | [17] | [18]
active: [12] 77 µM

Cc1ccc(O)cn1
inactive: [1] | [2] | [3] | [5] | [6] | [7] | [8] | [10] | [11] | [12] | [13] | [14] | [15] | [16] | [17] | [18] | [19]
